Results: PubChem BioAssay
Activity calls are given as the source filed them. Unless noted, no rule for the calls is given here.

Experiments:
[1] = tested on: Wnt5a (protein binding on small-molecule microarray); assay: Wnt5a binders on small-molecule microarray, primary screen, biophysical, 635/667 nm fluorescence (AID 1142); conditions: 635 nm fluorescence, higher = more signal;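 also: fluorescence read at 667 nm with signal to noise per printed feature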
[2] = cell viability in Huh7 cells, primary screen, cytotoxicity control for HCV replication inhibitor project, CellTiter-Glo luminescence, basal, 48 h (AID 1143); conditions: Huh7 HCV replicon, higher = more signal, called active from +8 up or from −8 down;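 also: Huh7 hepatoma cells carrying a hepatitis C replication reporter with no stimulus; test concentration not given here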
[3] = P. aeruginosa biofilm formation inhibitors, primary screen, PAO1 strain, BacTiter-Glo luminescence, LB-PBS (AID 1144); conditions: 12 h, higher = more signal
[4] = CREB reporter modulators without forskolin, primary screen, cell-based, PC12, CRE-LacZ reporter, unstimulated (AID 1145); conditions: no forskolin, luminescence, 4.5 h, higher = more signal, called active from +8 up or from −8 down
[5] = CREB reporter modulators under forskolin, primary screen, cell-based, PC12, CRE-LacZ reporter, forskolin-stimulated (AID 1146); conditions: luminescence, 4.5 h, higher = more signal, called active from +8 up or from −8 down;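 also: PC12 cells with 6xCRE LacZ reporter stimulated by forskolin 10 µM; beta-galactosidase reporter signal reflecting CREB driven transcription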
[6] = target: Streptavidin (Streptomyces avidinii) (UniProt P22629); assay: streptavidin binders on small-molecule microarray, primary screen, artefact control for SMM compound annotation, biophysical, 635/667 nm fluorescence (AID 1147); conditions: streptavidin binding, higher = more signal;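 also: signal reflects streptavidin binding to arrayed compounds as a control protein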
Streptavidin (Streptomyces avidinii), sequence (P22629 whole entry, looked up): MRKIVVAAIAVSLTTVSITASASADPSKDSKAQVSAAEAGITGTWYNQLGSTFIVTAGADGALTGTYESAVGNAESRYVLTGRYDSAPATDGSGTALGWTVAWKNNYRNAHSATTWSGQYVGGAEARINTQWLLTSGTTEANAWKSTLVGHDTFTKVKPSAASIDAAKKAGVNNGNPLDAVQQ

[7] = small-molecule binders of probe aInhba, primary screen, biochemical, small-molecule microarray, 635/667 nm fluorescence (AID 1148); conditions: higher = more signal;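 also: score merges 667nm spot fluorescence with signal-to-noise for antibody binding to printed compounds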
[8] = target: Torsin-1A (Homo sapiens) (UniProt O14656); assay: torsin A binders from cell lysate, primary screen, small-molecule microarray, wild-type, 635/667 nm (AID 1149); conditions: COS7 hTOR1A-WT lysate, 635 nm fluorescence, higher = more signal
Torsin-1A (Homo sapiens), sequence (O14656 whole entry, looked up): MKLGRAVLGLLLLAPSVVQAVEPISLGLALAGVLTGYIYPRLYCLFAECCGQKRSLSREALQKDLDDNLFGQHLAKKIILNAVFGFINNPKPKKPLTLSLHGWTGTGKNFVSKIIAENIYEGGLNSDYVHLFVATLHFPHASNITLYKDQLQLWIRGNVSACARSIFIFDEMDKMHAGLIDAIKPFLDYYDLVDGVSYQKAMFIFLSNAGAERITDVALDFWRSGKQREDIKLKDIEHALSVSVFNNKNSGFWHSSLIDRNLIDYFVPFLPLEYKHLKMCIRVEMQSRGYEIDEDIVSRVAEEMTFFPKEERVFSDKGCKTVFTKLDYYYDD

[9] = target: Torsin-1A (Homo sapiens) (UniProt O14656); assay: small-molecule binders of mutant TOR1A in lysate, primary screen, cell lysate, small-molecule microarray, COS7 lysate, 635/667 nm fluorescence (AID 1150); conditions: COS7 hTOR1A mutant lysate, 635 nm fluorescence, higher = more signal;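 also: score pools 667 nm emission and signal to noise measuring lysate protein binding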
[10] = tested on: Sonic hedgehog protein (Shh); assay: small-molecule binders of Shh protein, primary screen, biochemical, small-molecule microarray, 635/667 nm fluorescence (AID 1151); conditions: small-molecule microarray binding, 635 nm fluorescence; higher = more signal;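 also: Shh protein binding to compounds spotted on small-molecule microarray slides; score combines spot fluorescence intensity with signal-to-noise across triplicate slides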
[11] = E. coli DRC41 culture turbidity changes, primary screen, E. coli filamentation inducer project, strain DRC41, OD650, 48 h (AID 1152);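 also: E. coli MC1000 strain DRC41 lacking acrAB efflux pump and sulA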; conditions: E. coli DRC41 (acrAB sulA), higher = more signal, called active from +8 up or from −8 down
[12] = small-molecule binders of probe aLefty1, primary screen, biochemical, small-molecule microarray, 635/667 nm fluorescence (AID 1153); conditions: higher = more signal;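 also: score merges spot fluorescence with signal-to-noise ratio from the scanned slide images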
[13] = PSAC antagonists in infected red cells, primary screen, cell-based, P. falciparum Indochina, OD700, 1 h (AID 1154); conditions: P. falciparum Indochina infected RBC osmotic lysis, higher = more signal, called active from +8 up or from −8 down
[14] = PSAC antagonists in infected red cells, primary screen, cell-based, P. falciparum Indochina, OD700, 2 h (AID 1155);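 also: lysis reports solute entry through the parasite surface anion channel PSAC; channel blockers reduce lysis of infected cells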; conditions: P. falciparum Indochina infected erythrocytes, osmotic lysis OD700; higher = more signal, called active from +8 up or from −8 down
[15] = osmotic lysis modulators in infected erythrocytes, primary screen, PSAC antagonist project, cell-based, P. falciparum Indochina, OD700, 3 h (AID 1156); conditions: higher = more signal, called active from +8 up or from −8 down
[16] = PSAC antagonists in infected red cells, primary screen, cell-based, P. falciparum Indochina, OD700, 18 h (AID 1157); conditions: P. falciparum Indochina infected erythrocytes, osmotic lysis OD700, 18 h; higher = more signal, called active from +8 up or from −8 down
[17] = modulators of S6 phosphorylation in cells, primary screen, cell-based, A549, cytoblot, luminescence, serum-stimulated (AID 1158); conditions: A549 phospho-S6 cytoblot, 5 h, higher = more signal;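 also: serum-stimulated A549 lung adenocarcinoma cells; signal is phosphorylated S6 detected by cytoblot immunostaining with HRP secondary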
[18] = target: NADPH oxidase 2 (Homo sapiens) (UniProt P04839); assay: NOX2-dependent H2O2 signal modulators, primary screen, NOX inhibitor project, cell-based, HEK293-NOX2, PMA-stimulated, Amplex Red fluorescence (AID 1159); conditions: 45 min, higher = more signal, called active from +8 up or from −8 down; also: test concentration not given here
NADPH oxidase 2 (Homo sapiens), sequence (P04839 whole entry, looked up): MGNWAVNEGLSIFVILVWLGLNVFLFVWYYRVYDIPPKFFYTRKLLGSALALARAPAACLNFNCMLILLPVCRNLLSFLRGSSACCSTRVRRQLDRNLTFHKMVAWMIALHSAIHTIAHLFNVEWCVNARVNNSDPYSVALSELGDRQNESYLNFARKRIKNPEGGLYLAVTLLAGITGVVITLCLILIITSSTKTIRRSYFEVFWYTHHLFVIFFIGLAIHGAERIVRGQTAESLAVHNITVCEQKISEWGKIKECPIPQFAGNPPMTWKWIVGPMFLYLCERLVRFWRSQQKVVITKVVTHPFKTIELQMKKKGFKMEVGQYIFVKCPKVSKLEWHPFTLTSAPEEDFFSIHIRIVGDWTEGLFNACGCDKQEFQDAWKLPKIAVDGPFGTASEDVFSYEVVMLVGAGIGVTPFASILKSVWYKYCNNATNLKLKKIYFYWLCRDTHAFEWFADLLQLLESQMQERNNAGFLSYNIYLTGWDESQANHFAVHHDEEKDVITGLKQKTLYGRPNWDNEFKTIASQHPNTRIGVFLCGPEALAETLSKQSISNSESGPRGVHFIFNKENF

[19] = target: NADPH oxidase 4 (Homo sapiens) (UniProt Q9NPH5); assay: NOX4-dependent H2O2 signal modulators, primary screen, NOX inhibitor project, cell-based, HEK293-NOX4, tetracycline-induced, Amplex Red fluorescence (AID 1160); conditions: 45 min, higher = more signal, called active from +8 up or from −8 down
NADPH oxidase 4 (Homo sapiens), sequence (Q9NPH5 whole entry, looked up): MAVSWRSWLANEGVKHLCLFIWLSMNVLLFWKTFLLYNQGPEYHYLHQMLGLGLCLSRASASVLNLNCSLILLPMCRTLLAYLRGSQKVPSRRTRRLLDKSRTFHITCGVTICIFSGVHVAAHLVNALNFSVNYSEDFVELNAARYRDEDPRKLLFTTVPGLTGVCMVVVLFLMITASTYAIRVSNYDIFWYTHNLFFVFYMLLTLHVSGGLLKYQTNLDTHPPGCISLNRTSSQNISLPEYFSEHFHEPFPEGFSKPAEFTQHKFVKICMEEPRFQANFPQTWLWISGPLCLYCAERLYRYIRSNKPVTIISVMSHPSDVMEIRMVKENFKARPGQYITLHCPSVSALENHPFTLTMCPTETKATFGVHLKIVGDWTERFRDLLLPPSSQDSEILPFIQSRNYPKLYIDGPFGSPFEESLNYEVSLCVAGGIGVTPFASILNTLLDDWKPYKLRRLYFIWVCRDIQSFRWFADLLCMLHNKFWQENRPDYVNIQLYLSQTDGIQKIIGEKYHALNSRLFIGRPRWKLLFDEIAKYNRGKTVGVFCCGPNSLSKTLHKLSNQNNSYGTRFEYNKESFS

[20] = target: NADPH oxidase 5 (Homo sapiens) (UniProt Q96PH1); assay: NOX5-dependent H2O2 signal modulators, primary screen, NOX inhibitor project, cell-based, HEK293-NOX5, Amplex Red fluorescence (AID 1161); conditions: HEK293-NOX5, ionomycin, 45 min, higher = more signal
NADPH oxidase 5 (Homo sapiens), sequence (Q96PH1 whole entry, looked up): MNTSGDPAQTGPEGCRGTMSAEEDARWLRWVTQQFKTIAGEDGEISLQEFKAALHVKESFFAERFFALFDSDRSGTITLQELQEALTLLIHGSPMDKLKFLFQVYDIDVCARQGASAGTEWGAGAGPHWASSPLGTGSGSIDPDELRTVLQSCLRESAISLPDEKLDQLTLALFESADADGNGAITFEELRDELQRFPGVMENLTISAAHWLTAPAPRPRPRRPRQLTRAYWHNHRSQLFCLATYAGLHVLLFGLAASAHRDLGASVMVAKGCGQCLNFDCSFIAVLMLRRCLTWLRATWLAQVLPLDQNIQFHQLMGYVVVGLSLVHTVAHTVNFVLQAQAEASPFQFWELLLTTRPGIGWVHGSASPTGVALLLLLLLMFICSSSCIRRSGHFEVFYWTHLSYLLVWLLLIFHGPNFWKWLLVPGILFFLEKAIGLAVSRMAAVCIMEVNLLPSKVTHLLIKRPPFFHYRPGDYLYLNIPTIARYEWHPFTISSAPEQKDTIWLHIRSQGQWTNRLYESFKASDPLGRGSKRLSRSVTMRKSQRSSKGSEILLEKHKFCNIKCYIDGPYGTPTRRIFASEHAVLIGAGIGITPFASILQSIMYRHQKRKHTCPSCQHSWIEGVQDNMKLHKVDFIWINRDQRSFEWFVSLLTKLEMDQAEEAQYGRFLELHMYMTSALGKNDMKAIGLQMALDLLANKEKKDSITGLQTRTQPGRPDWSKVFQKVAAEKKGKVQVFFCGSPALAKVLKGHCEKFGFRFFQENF

Row | Compound | composite z-score [1] | z-score [2] | z-score [3] | z-score [4] | z-score [5] | composite z-score [6] | composite z-score [7] | composite z-score [8] | composite z-score [9] | composite z-score [10] | z-score [11] | composite z-score [12] | z-score [13] | z-score [14] | z-score [15] | z-score [16] | z-score [17] | z-score [18] | z-score [19] | z-score [20]
1 | COCCOC(=O)N1C(=O)[C@@]2(c3cc(C#CCNC(N)=O)ccc31)[C@H](C(N)=O)[C@H]1C(=O)O[C@H](c3ccccc3)[C@H](c3ccccc3)N1[C@@H]2c1ccc(OCCO)cc1 | 0.601 | 0.166 (inactive) | 0.404 (inactive) | 0.631 (inactive) | -0.0727 (inactive) | 0.668 | 0.0219 | 0.532 | 1.26 | 1.63 | -0.618 (inactive) | -0.41 | 6.81 (inactive) | 1.02 (inactive) | -0.0934 (inactive) | 0.237 (inactive) | -0.575 | 1.8 (inactive) | 1.04 (inactive) | 0.0625
2 | C[C@@]1([C@@H](NC(=O)c2cccs2)c2ccc(-c3ccccc3)cc2)C[C@H]1C1CCCCC1 | -0.465 | -4.41 (inactive) | 0.141 (inactive) | 0.201 (inactive) | -0.169 (inactive) | -0.649 | -0.157 | -1.24 | -0.787 | -1.46 | -1.79 (inactive) | 0.371 | 1.41 (inactive) | -0.427 (inactive) | 1.13 (inactive) | -1.34 (inactive) | 2.17 | -4.07 (inactive) | -4.4 (inactive) | -1.59
3 | O=C1CSC(c2cccc([N+](=O)[O-])c2)N1c1ccccc1 (stereo not given) | 0.0388 | -0.735 (inactive) | -0.249 (inactive) | -0.321 (inactive) | -0.567 (inactive) | -0.545 | -0.147 | 0.838 | 0.153 | 0.221 | 0.0188 (inactive) | 0.0163 | 0.0361 (inactive) | 0.111 (inactive) | 0.708 (inactive) | -0.139 (inactive) | -0.0619 | -0.276 (inactive) | -0.0621 (inactive) | 0.509
4 | C=CCNC(=O)[C@@H]1[C@H]2C(=O)O[C@H](c3ccccc3)[C@H](c3ccccc3)N2[C@H](c2ccc(O)cc2)[C@@]12C(=O)Nc1ccc(C#CCCO)cc12 | 0.177 | -2.21 (inactive) | -0.661 (inactive) | 0.0384 (inactive) | -0.612 (inactive) | -0.955 | -0.153 | -1.05 | -0.106 | -0.736 | 1.79 (inactive) | -0.495 | 2.1 (inactive) | -0.785 (inactive) | -0.534 (inactive) | -1.86 (inactive) | 0.727 | 0.422 (inactive) | -0.449 (inactive) | 0.425
5 | CCC[C@@H]1C[C@@]1(CCC)[C@@H](NC(=O)c1cccs1)c1ccc(Cl)cc1 | -0.551 | -2.21 (inactive) | 0.803 (inactive) | 1.15 (inactive) | -0.127 (inactive) | -0.7 | -0.211 | -0.312 | -0.412 | -0.949 | -0.26 (inactive) | 0.0319 | -0.119 (inactive) | -0.639 (inactive) | 0.307 (inactive) | 0.0519 (inactive) | -0.392 | -1.47 (inactive) | -0.556 (inactive) | 0.684
6 | [N-]=[N+]=NCc1ccccc1C[C@]1(C(=O)NCCN2CCOCC2)COC(c2ccc(OCCCO)cc2)=N1 | 0.315 | -2.41 (inactive) | -0.0639 (inactive) | 2.64 (inactive) | -0.664 (inactive) | 0.837 | 0.161 | 0.969 | 0.645 | -0.204 | 0.581 (inactive) | 0.265 | 23.9 (active) | 10.2 (active) | 3.35 (inactive) | 2.09 (inactive) | 0.132 | -0.379 (inactive) | 0.846 (inactive) | 0.109
7 | COC(=O)[C@@]1(Cc2ccccc2N=[N+]=[N-])N=C(c2ccc(OCCCO)cc2)O[C@H]1c1ccccc1 | 0.748 | -5.42 (inactive) | 0.313 (inactive) | 1.29 (inactive) | -0.688 (inactive) | 0.248 | -0.0403 | -0.89 | 0.305 | 0.175 | -0.734 (inactive) | 0.406 | 22.9 (active) | 8.4 (active) | 0.0321 (inactive) | 2.28 (inactive) | 0.0781 | -2.34 (inactive) | 0.355 (inactive) | -1.76
8 | O=C1O[C@H](c2ccccc2)[C@H](c2ccccc2)N2[C@H]1[C@@H](C(=O)N1CCN(c3ncccn3)CC1)[C@]1(C(=O)Nc3ccc(C#CCCO)cc31)[C@H]2c1ccc(OCCO)cc1 | 1.02 | 0.505 (inactive) | -0.339 (inactive) | -0.471 (inactive) | 0.344 (inactive) | 1.19 | 0.221 | 0.949 | 0.938 | 1.39 | -0.0115 (inactive) | 0.473 | 4.32 (inactive) | 1.18 (inactive) | 0.588 (inactive) | 0.585 (inactive) | 0.034 | 1.11 (inactive) | 0.57 (inactive) | 0.951
